Bioassay records deposited in PubChem by National Center for Advancing Translational Sciences (NCATS).
Only some compounds are listed: those with a hit (about 12% of all), similar ones and a draw of the others.
Sfp PPTase inh: qHTS Assay for Inhibitors of Bacillus subtilis Sfp phosphopantetheinyl transferase (PPTase); 4'-phosphopantetheinyl transferase ffp (Bacillus subtilis), Q9F4F7; Potency, µM, inactives show largest response in the series, negative = inhibition, most hits filed as inhibitors; Biochemical Sfp PPTase activity, qHTS; 310,000 tested, 3.5% active;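 further: the enzyme is Sfp with the accession as filed and its product quenches rhodamine fluorescence; 0% = enzyme reaction without inhibitor and -100% = no enzyme wells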
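Buffer: 50 mM Hepes-Na pH 7.6, 10 mM MgCl2, 0.01% Nonidet P-40, 0.01% BSA. Enzyme 15 nM, pre-exposed to compound 15 min; substrates then added and fluorescence change tracked over 30 min.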
JMJD2A Tudor: qHTS Assay for Inhibitors of JMJD2A-Tudor Domain | Lysine-specific demethylase 4A (Homo sapiens), O75164 | AlphaScreen JMJD2A-Tudor / H3K4me3 peptide binding | Potency, µM (series often up to 114 µM), inactives show at the top dose activity change, negative = inhibition, most hits filed as inhibitors | 390,000 tested, 4.4% active | AID 504339, 2011; further: on the % scale 0 is the no-effect control and ±100 the full control effect; nearly all actives have a fitted effect of over 50% in size
HP1b chromo inh: HTS for Inhibitors of HP1-beta Chromodomain Interactions with Methylated Histone Tails. Potency, µM (top dose mostly 114 µM), for inactives: at the highest dose activity change, negative = inhibition, actives largely listed as inhibitors. AlphaScreen HP1-beta / biotin-H3K9me3 peptide binding. 390,000 tested, 0.56% active. Chromobox protein homolog 1 (Homo sapiens), P83916; further: nearly all actives have a fitted effect of over 70% in size
Target sequence (P83916 whole entry, looked up): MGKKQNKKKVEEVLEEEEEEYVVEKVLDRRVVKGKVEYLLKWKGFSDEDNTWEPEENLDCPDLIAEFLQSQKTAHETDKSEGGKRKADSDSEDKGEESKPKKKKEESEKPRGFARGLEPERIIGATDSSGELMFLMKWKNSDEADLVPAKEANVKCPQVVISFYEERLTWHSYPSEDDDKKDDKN
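Compound inhibition of the preformed complex between 50 nM HP1-beta and 50 nM biotinylated H3K9me3 peptide was read by AlphaScreen. Buffer was PBS pH 7.4 with 0.01% Tween-20. Incubations ran 30 min at room temperature, with 10 ug/mL donor/acceptor beads.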
G9a block: qHTS Assay for Inhibitors of Histone Lysine Methyltransferase G9a; Histone-lysine N-methyltransferase EHMT2 (Homo sapiens), Q96KQ7; Potency, µM (doses to about 102 µM), without a hit: at the top dose activity, negative = inhibition, most hits filed as inhibitors; 350,000 tested, 8.8% active; G9a H3K9 monomethylation, AlphaScreen, 2 h; AID 504332, 2011; further: on the % scale 0 is the no-effect control and ±100 the full control effect; nearly all actives have a fitted effect of over 75% in size
Target sequence (Q96KQ7 913-1193 limits assumed): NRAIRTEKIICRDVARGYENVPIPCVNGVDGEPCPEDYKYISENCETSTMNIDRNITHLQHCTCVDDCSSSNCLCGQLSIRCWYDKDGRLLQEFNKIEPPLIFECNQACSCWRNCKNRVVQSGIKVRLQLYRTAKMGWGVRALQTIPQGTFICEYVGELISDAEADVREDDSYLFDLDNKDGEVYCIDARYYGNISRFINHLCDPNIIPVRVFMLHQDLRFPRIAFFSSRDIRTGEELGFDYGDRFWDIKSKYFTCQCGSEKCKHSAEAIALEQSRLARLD
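Quantitative HTS format: methyltransferase activity on a biotin-tagged H3K9 peptide is measured by AlphaScreen, using a rabbit anti-monomethyl-H3K9 antibody with streptavidin donor and anti-IgG acceptor beads. Final levels are 20 nM enzyme, 500 nM peptide, 20 uM SAM; 2 h RT.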
BAZ2B block: qHTS Assay for Inhibitors of BAZ2B; Bromodomain adjacent to zinc finger domain protein 2B (Homo sapiens), Q9UIF8; AlphaScreen BAZ2B-H3K14Ac peptide displacement; Potency, µM (titrated, usually from 114 µM), for the others: top-dose activity change, negative = inhibition, actives largely listed as inhibitors; 360,000 tested, 4.4% active; AID 504333, 2011; further: on the % scale 0 is the no-effect control and ±100 the full control effect; nearly all actives have a fitted effect of over 60% in size
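Multi-concentration screen (max 110 uM) measuring displacement of acetylated histone H3 peptide from BAZ2B by AlphaScreen, using 50 nM protein, 50 nM peptide and 10 ug/mL streptavidin donor plus Ni-chelate acceptor beads.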
L3MBTL1 block: qHTS Assay for the Inhibitors of L3MBTL1; Potency, µM (series often up to 57.1 µM), for inactives: top-dose activity, negative = inhibition, hits mostly inhibitors; Lethal(3)malignant brain tumor-like protein 1 (Homo sapiens), Q9Y468; 230,000 tested, 0.66% active; AlphaScreen L3MBTL1–H3K9me1 peptide binding; further: on the % scale 0 is the no-effect control and ±100 the full control effect; nearly all actives have a fitted effect of over 60% in size
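Read-out is AlphaScreen signal from streptavidin donor and nickel chelate acceptor beads (10 ug/mL final each) bridging L3MBTL1 (50 nM) and biotinylated K9-monomethylated H3(1-15) peptide (75 nM), after 30 min compound exposure at room temperature.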
* hit, by the source's call; ? = inconclusive; / = no result shown; [ ] = dose if it differs, or a comment. The call rests on the fitted dose curve; in most records, active means well fitted curve in the direction sought with a large enough effect; inconclusive means small, poorly fitted or top-dose-only effect, or another doubt; inactive means no such curve, though single readings can be large; an effect the other way counts as inactive or inconclusive. Potency means the concentration at half of the fitted maximal effect.

SMILES	Sfp PPTase inh	JMJD2A Tudor	HP1b chromo inh	G9a block	BAZ2B block	L3MBTL1 block
COc1ccc(NC(C)C(=O)N2CCN(Cc3ccccc3)CC2)cc1 (stereo not drawn)	20.1%	-14.4%	29.8%	?	-10.8%	/
CCc1ccccc1NC(=O)CN(C)C(=O)CSc1nnc(Nc2cccc(C)c2C)s1	-9.0%	-19.5%	19.2%	15.8µM*	-10.2%	-7.6%
COc1ccc(/C=C(\CC(=O)O)c2nc3ccccc3o2)cc1	-11.8%	-6.3%	24.0%	1.7%	-5.8%	15.3%
O=C(Nc1ccccc1)c1ccc(N2CCN(c3ccccn3)CC2)c(S(=O)(=O)N2CCOCC2)c1	13.6%	-35.1%	2.0%	-43.6%	-16.7%	/
CCOc1ccccc1NC(=O)N1CCC(NC(=O)c2cccc(C)c2)CC1	-25.1%	-32.1%	3.7%	31.6µM*	12.9%	0.5%
COc1ccc(N2CCCC2)c(NC(=O)COc2ccccc2Cl)c1	-14.8%	-13.0%	-7.4%	35.5µM*	?	/
O=C(Nc1nc(-c2ccccn2)cs1)c1cccc(S(=O)(=O)N2CCOCC2)c1	/	50.1µM*	0.2%	?	28.2µM*	?
CCOc1ccc(C(c2c(O)cc(C)n(CCOC)c2=O)N2CCN(c3ccc(F)cc3)CC2)cc1 (stereo not drawn)	/	-18.2%	20.9%[57 µM]	17.8µM*	3.1%	/
CC(=O)N1c2ccc(S(=O)(=O)N3CCCCCC3)cc2CC1C(=O)NCc1ccc(Cl)cc1 (stereo not drawn)	/	-16.2%	3.5%	1.1%[59 µM]	-4.1%	/
O=C(OC(C(=O)NCc1ccccc1)c1ccccc1F)c1ccco1 (stereo not drawn)	-5.2%	-0.7%	57.7%	-8.9%	-17.8%	/
CCOc1cc([N+](=O)[O-])cc(/C=N/NC(=O)c2c(-c3ccccc3)noc2C)c1O	10.1%	79.4µM*	20.2%	?	22.4µM*	/
O=c1c(-c2cc(F)cc(F)c2)nc2cnc(N3CCOCC3)nc2n1C[C@H]1CCCO1	3.6%	/	/	-3.8%[0.501 µM]	/	/
CC1CCCC/C1=N\NC(=S)Nc1cccnc1 (stereo not drawn)	20µM*	?	?	3.16µM*	?	/
O=C(COc1ccc(Cl)cc1Cl)N(C1CCCCC1)C1CCS(=O)(=O)C1 (stereo not drawn)	/	-11.1%	26.1%	-3.1%[59 µM]	5.4%	4.4%
Cc1ccc(-c2nn(-c3cccc(F)c3)cc2CNCc2cccnc2)o1	-2.9%	?	2.0%	/	-35.6%	-18.7%
CC(C)CN(CC(C)C)C(=O)CC(=O)NC(=O)c1ccc(Cl)cc1	6.2%	16.1%	20.6%	-5.0%[59 µM]	89.1µM*	3.7%
CC(=O)c1cc2c(cc1O)OC(C)(C)C=C2	-3.4%	/	/	?	/	/
COc1ccccc1NC(=O)C(C)OC(=O)c1nc2nc(C)cc(C)n2n1 (stereo not drawn)	/	0.7%	21.8%	-36.3%	11.0%	-6.6%
Cc1ccc(/C=C2/NC(=O)N(Cc3ccccc3)C2=O)o1	?	?	-22.4%	?	-30.7%	-1.8%
[O-]/[N+](=C\c1ccc(OC(F)F)cc1)c1ccccc1	-27.2%	-2.2%	56.3%	50.1µM*	-7.1%	-0.1%
COc1ccc(CNC(=O)c2cccc(N(C)C)c2)cc1	?	-29.3%	37.2%	7.08µM*	?	1.9%[11.4 µM]
CCOC(=O)c1c(NC(=O)c2ccc(S(=O)(=O)N(C)C3CCCCC3)cc2)sc2c1CCN(C(C)C)C2	/	-17.7%	17.2%	-5.3%[59 µM]	6.7%	/
O=C(C[n+]1cc(-c2ccc(Cl)cc2)n2c1CCCCC2)c1ccccc1	2.3%	-19.4%	45.9%	10.5%[12.7 µM]	-3.8%	8.0%
COc1ccc(CC(CC(=O)O)C(=O)NCc2ccccc2)cc1 (stereo not drawn)	4.9%	-9.9%	27.2%	56.2µM*	-29.9%	4.7%
O=C(Cn1nc(N2CCN(c3ccccc3)CC2)ccc1=O)NCc1ccccc1F	/	-21.1%	13.1%	1.4%[59 µM]	-10.9%	/
SMILES	Sfp PPTase inh	JMJD2A Tudor	HP1b chromo inh	G9a block	BAZ2B block	L3MBTL1 block
CCOc1ccccc1NC(=O)CSc1nc2c(oc3ccccc32)c(=O)n1C(C)C	/	3.6%	38.3%	14.0%[59 µM]	3.7%	/
O=[N+]([O-])/C(C(Cl)=C(Cl)Cl)=C(\Sc1ccccc1)N1CCCCC1	-14.5%	?	-9.8%	39.8µM*	?	-4.1%
CN1CCc2cccc3c2[C@H]1Cc1ccc(O)c(O)c1-3	39.8µM*	8.91µM*	14.1µM*	1.41µM*	?	?
COc1ccc(CN2CCN(C(=O)c3ccccc3F)CC2)c(OC)c1OC	/	1.78µM*	?	/	/	/
Cn1c(=O)c2c(-c3ccccc3F)c3c(nc2n(C)c1=O)-c1ccccc1C3O (stereo not drawn)	12.8%	-11.2%	8.8%	10µM*	-3.5%	-8.6%
O=C(c1cc(C2CC2)on1)N1CCN(C(c2ccccc2)c2ccccc2)CC1	1.0%	-16.2%	43.3%	?	-6.3%	4.3%
Cc1ccc(CN(C(=O)Nc2cccc(Cl)c2)c2ccccn2)cc1	/	54.0%	108.1%	58.4%[59 µM]	32.8%	/
COc1ccc2c(c1)C(=O)[C@@H](OC(=O)NCc1ccco1)[C@H](c1ccc(OC)c(Br)c1)O2	3.5%	/	/	/	/	/
CCCCN1CCc2nc(N3CCN(c4ncccn4)CC3)ncc2C1	/	79.4µM*	20.5%	17.8µM*	56.2µM*	/
N#CC1=C(N)SC(N)=C(C#N)C1c1cccc(O)c1	79.4µM*	?	4.1%	?	?	-2.8%
N#CCSc1nc2c(cc1C#N)CCCC2	?	9.0%	42.3%	25.1µM*	7.8%	9.3%
O=C(NC(=S)Nc1cc(S(=O)(=O)N2CCOCC2)ccc1O)c1ccco1	44.7µM*	-23.4%	?	10µM*	-30.8%	5.8%
CN(C)c1ccc(C(=S)N2CCCCCC2)cc1	44.7µM*	?	-26.3%	8.91µM*	?	/
Cc1cccc(N2CC(C(=O)Nc3ccc(S(=O)(=O)N4CCCCC4)cc3)CC2=O)c1C (stereo not drawn)	-1.5%	-16.2%	42.4%	-11.3%	-24.2%	/
O=C1CCC[C@@H]2[C@@H](Cc3ccccc3)[C@H](N3CCN(c4ccccc4)CC3)C[C@@H]3CCN1[C@@H]32	/	44.7µM*	-20.6%	/	/	/
Cc1ccccc1NC(=O)CN1C(=O)S/C(=C\c2ccc(-c3cc(C(=O)O)ccc3C)o2)C1=O	35.5µM*	22.4µM*	39.8µM*	5.01µM*	14.1µM*	?
CN(C)C(=O)[C@H]1C[C@@H]1[C@H](NC(=O)OCc1ccccc1)c1ccccc1	15.6%	/	/	/	/	/
